The record followed here is the supplement of paper PMC11624193, “Coupling cellular drug-target engagement to downstream pharmacology with CeTEAM” (Nature Communications, 2024).

Where a name gives a salt, the structure may show the parent alone. Values without a mark were called inactive.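 Rule for the calls: active = log2 fold change beyond 2 SD from the library mean after excluding viability outliers; inactive = within 2 SD.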

Chain of PARP1 L713F-nLuc biosensor (HCT116) (P09874 whole entry L713F, looked up): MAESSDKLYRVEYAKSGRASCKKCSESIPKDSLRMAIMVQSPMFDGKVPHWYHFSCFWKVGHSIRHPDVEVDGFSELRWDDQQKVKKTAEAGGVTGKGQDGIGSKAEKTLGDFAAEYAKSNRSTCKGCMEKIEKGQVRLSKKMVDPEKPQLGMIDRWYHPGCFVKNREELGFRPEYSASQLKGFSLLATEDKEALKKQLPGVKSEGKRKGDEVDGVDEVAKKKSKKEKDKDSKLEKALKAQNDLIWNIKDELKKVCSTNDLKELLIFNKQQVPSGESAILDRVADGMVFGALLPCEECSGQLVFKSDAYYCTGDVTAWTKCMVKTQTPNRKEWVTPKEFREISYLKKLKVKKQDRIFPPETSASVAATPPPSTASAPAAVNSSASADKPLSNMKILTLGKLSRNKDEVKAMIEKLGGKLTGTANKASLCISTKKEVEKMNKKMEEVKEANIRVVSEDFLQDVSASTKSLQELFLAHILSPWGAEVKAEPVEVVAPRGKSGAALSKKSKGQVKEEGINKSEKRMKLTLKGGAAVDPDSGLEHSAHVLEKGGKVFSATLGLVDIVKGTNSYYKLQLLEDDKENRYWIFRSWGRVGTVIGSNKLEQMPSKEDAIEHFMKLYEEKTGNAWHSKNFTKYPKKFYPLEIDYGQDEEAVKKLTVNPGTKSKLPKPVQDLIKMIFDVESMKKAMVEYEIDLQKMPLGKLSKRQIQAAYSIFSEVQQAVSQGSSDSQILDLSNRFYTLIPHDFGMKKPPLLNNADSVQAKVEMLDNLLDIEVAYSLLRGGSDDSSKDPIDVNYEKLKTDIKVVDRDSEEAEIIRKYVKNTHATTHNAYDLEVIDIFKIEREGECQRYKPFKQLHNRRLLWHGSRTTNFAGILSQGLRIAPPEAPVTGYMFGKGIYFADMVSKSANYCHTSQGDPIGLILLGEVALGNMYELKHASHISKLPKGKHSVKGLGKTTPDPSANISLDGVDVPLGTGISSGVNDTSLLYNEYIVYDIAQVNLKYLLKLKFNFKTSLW

This assay concerns the target PARP1 L713F-nLuc biosensor (HCT116) (UniProt P09874). As to the kind of experiment: PARP1 L713F-nLuc/akaLuc ratio relative to DMSO control (biosensor stabilization) (fold change); higher = more PARP1 biosensor stabilization (target engagement / stabilizer), active = hit call of the paper. As to conditions: stock concentration (mM; final µM = stock mM x 1): 10; 24 h.
As for `N#Cc1ccc(COC[C@H]2O[C@@H](n3c(NCc4ccc(Cl)c(Cl)c4)nc4c(N)ncnc43)[C@H](O)[C@@H]2O)cc1`, the “PARP1 L713F-nLuc/akaLuc ratio” value was 0.717.

Turning to `CN1CCCN(C(=O)c2cccc(-c3ccc(/C=C4/C(=O)Nc5ccc(Cl)cc54)o3)c2)CC1`, the “PARP1 L713F-nLuc/akaLuc ratio” value was 0.758.

In the case of `CN(C)CCCn1cc(C2=C(c3c[nH]c4ccccc34)C(=O)NC2=O)c2ccccc21` [Bisindolylmaleimide I], the “PARP1 L713F-nLuc/akaLuc ratio” value is 26.8 (active).

On to `O=c1cc(O)cc(/C=C/c2ccc(O)c(O)c2)o1` [Hispidin], for which the “PARP1 L713F-nLuc/akaLuc ratio” value was 1.19.

In the case of `CN(c1ccccc1)c1ccc2c(c1)CCC[C@H]2CNc1cnccc1C(=O)O`, the “PARP1 L713F-nLuc/akaLuc ratio” value is 0.387.

In the case of `O=C1CN2Cc3c(ccc(Cl)c3Cl)N=C2N1` [Anagrelide HCl], the “PARP1 L713F-nLuc/akaLuc ratio” value is 0.856.

Take `CCS(=O)(=O)N1CC(CC#N)(n2cc(-c3ncnc4[nH]ccc34)cn2)C1` [Baricitinib]: the “PARP1 L713F-nLuc/akaLuc ratio” value was 0.881.
